Records with an inconclusive call do not appear. Unmarked numbers belong to inactive results. Calls come from the whole dose curve; as a rule, active = well fitted cell-killing curve with a large enough effect in the repeat runs; inconclusive = weak or mixed curves, or effect the other way; inactive = no such curve, though single readings can be large or run the other way.
Assay: qHTS assay to identify small molecule antagonists of the sonic hedgehog signaling (Shh) pathway - cell viability counter screen (AID 1259367); note: nearly all actives have a fitted effect of over 55% in size
Settings: NIH/3T3 Gli1-Luc viability, CellTiter-Fluor, 24 h; series mostly up to 92.4 µM; viability change, negative = cytotoxic: at the top concentration
Description: National Center for Advancing Translational Sciences [NCATS]
NIH Chemical Genomics Center [NCGC]
U.S. Environmental Protection Agency [EPA]
National Institutes of Environmental Health Sciences [NIEHS]
National Toxicology Program [NTP]
U.S. Food and Drug Administration [FDA]
The sonic hedgehog (Shh) pathway is essential for normal embryonic development. Dysregulation of the Shh pathway can cause severe developmental defects in organs. Therefore chemicals that interfere with the pathway are potential developmental toxicants. A cell line designated 3T3Gli1-Luc (DMB/OARSA/CFSAN/FDA, Laurel, MD), a NIH/3T3 derived clone containing stably integrated Gli1-Luc reporter is used to detect chemical interference of the Shh pathway, by changes in the expression of the firefly Luc gene under the control of the Gli1 transcriptional response element. This cell line was used to screen Tox21 libraries for identifying and prioritizing the potential developmental toxicants that interfere Shh pathway. Conditioned medium-stimulated mode was used to screen for chemicals inhibiting Shh signaling. The cytotoxicity of the compounds was tested in parallel by measuring the cell viability using CellTiter-Fluor assay system (Promega, Madison, WI) in the same wells.
Tox21 Assay Protocol Summary:
3T3 Gli1-Luc cells were dispensed at 2,000 per well in 5uL of culture medium into white solid bottom 1536-well plates (Greiner Bio-One, Monroe, NC) using a Multidrop Combi (Thermo Scientific, Waltham, MA) dispenser. The assay plates were incubated at 37 C and 5% CO2 for 4hr, and then 23nL of compounds dissolved in DMSO and positive control were transferred using a Pintool station (Wako, San Diego, CA). The compound transfer was followed by the addition of 1ul conditioned medium or assay buffer using two separate tips of Flying Reagent Dispenser (FRD, Aurora Discovery, San Diego, CA). The assay plates were incubated at 37C and 5% CO2 for 24hr. For viability read, after 23hr of compound treatment, 1uL of CellTiter-Fluor reagent (Promega Corporation, Madison, WI) was added to each well of the assay plates using Flying Reagent Dispenser (FRD, Aurora Discovery, San Diego, CA) and incubated the assay plates at 37C for 1hr. The fluorescence signal was quantified using a ViewLux plate reader (Perkin Elmer, Shelton, CT).
% is set by controls: 0 for no effect and ±100 for the full control effect.

Compound | viability change, negative = cytotoxic
COc1cc(C[C@@H](C)N)c(OC)cc1C | -13.8%
CN1C[C@@H](NS(=O)(=O)N(C)C)C[C@@H]2c3cccc4c3c(cn4C)C[C@H]21 | -21.1% [at 42.5 µM]
CCC(C)n1c(=O)[nH]c(C)c(Br)c1=O (stereo not given) | 1.07%
CCCCCCI | -4.06%
ClCC(Cl)(Cl)Cl | -0.485%
CN(N=O)C(N)=O | -4.53%
CNC(=O)Oc1ccc(N(C)C)c(C)c1 | -7.99%
COc1cc(OC)nc(NC(=O)NS(=O)(=O)c2ncccc2C(=O)N(C)C)n1 | 3.48%
CC(=O)C(Cl)Cl | 0.356%
CC1CCCCC1NC(=O)Nc1ccccc1 (stereo not given) | -5.33%
CN1C(=S)CN=C(c2ccccc2)c2cc(Cl)ccc21 | -6.57% [at 42.5 µM]
O=C1OC(CCN2CCCCC2)OC1(c1ccccc1)c1ccccc1 (stereo not given) | 2.61% [at 42.5 µM]
CCOC(=O)NC(=S)Nc1ccccc1NC(=S)NC(=O)OCC | -15.7%
COC(=O)c1ccccc1S(=O)(=O)NC(=O)N(C)c1nc(C)nc(OC)n1 | 0.238%
Nc1cc2c3c(c1)C(c1ccccc1)=N[C@@H](NC(=O)c1cccnc1)C(=O)N3CC2 | -15.7%
CC(C(O)c1ccccc1)N(C)C/C=C/c1ccccc1 (stereo not given) | -5.8% [at 42.5 µM]
CCOP(=S)(OCC)Oc1ncn(-c2ccccc2)n1 | -0.436%
N#CCCC#N | 3.04%
CCOc1nc(C(Cl)(Cl)Cl)ns1 | 3.19%
CCC#N | 3.77%

Compound | viability change, negative = cytotoxic
C=CC1CC=CCC1 (stereo not given) | -2.29%
CCN(CC)C(C)C(=O)c1ccccc1 (stereo not given) | 3.29% [at 42.5 µM]
CCS(=O)(=O)C(C)(C)S(=O)(=O)CC | 3.52% [at 42.5 µM]
c1ccc(N2CCNCC2)cc1 | 1.45% [at 42.5 µM]
CCCCCCBr | 0.138%
O=C(CCCN1CCC(n2c(=O)[nH]c3ccccc32)CC1)c1ccc(F)cc1 | 0.137% [at 42.5 µM]
O=[N+]([O-])c1ccc(CBr)cc1 | -2.24%
CN1CCC(N(Cc2ccccc2)c2ccccc2)CC1 | -7.18% [at 42.5 µM]
CC1COC2(c3ccccc3Cl)c3cc(Cl)ccc3NC(=O)CN12 (stereo not given) | -14.4% [at 42.5 µM]
O=C1CN2CCOC2(c2ccccc2Cl)c2cc(Cl)ccc2N1 (stereo not given) | -4.19% [at 42.5 µM]
O=C1OC(c2ccc(O)c(S(=O)(=O)O)c2)(c2ccc(O)c(S(=O)(=O)O)c2)c2c(Br)c(Br)c(Br)c(Br)c21 | -9.58% [at 42.5 µM]
CCc1cc2c(s1)-n1c(C)nnc1CN=C2c1ccccc1Cl | -22.2% [at 42.5 µM]
N#CC(O)c1ccccc1 (stereo not given) | 10.5%
CC(C)[N+](=O)[O-] | -3.22%
CC(C)COP(=O)(OCC(C)C)OCC(C)C | 2.17%
CCCCc1c(C)nc(NCC)[nH]c1=O | 0.294%
NC1=NC(=O)C(c2ccccc2)O1 (stereo not given) | 4.18% [at 42.5 µM]
ClCCOCOCCCl | -2.72%
CCOC(=O)/C=C(C)/C=C/C[C@@H](C)CCCC(C)C | 3.79%
Nc1ccccc1Cl | 2.57%

Source: PubChem BioAssay (Tox21)
